Columns and labels:
Experiment in all cases: thermal shift delta Tm vs DMSO control; higher = stronger stabilization (binding)
Details in all cases: 12.5 µM; protein concentration 2 µM
LOC_OS04G57630-cb004 = system: LOC_OS04G57630-cb004
Summary of the method: (§1)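 Rice kinase domain constructs were expressed in E. coli, purified, and tested by differential scanning fluorimetry with compound added in DMSO. Each well of a 96-well plate held 19.5 μl of 2 μM kinase in 100 mM potassium phosphate pH 7.5, 150 mM NaCl, 10% glycerol and 5 × SYPRO Orange, and fluorescence was read from 25°C to 95°C at 0.05°C/s. The melting temperature shift is the mean of triplicates, taken against protein with DMSO alone after Boltzmann fitting.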

LOC_OS05G07850-cb002 = system: LOC_OS05G07850-cb002
Summary of the method: as §1

LOC_OS05G16824-cb004 = system: LOC_OS05G16824-cb004
Summary of the method: as §1

LOC_OS05G28520-cb001 = system: LOC_OS05G28520-cb001
Summary of the method: as §1

LOC_OS05G30820-cb001 = system: LOC_OS05G30820-cb001
Summary of the method: as §1

LOC_OS05G43570-cb004 = system: LOC_OS05G43570-cb004
Summary of the method: as §1

LOC_OS06G16330-cb003 = system: LOC_OS06G16330-cb003
Summary of the method: as §1

LOC_OS06G22820-cb001 = system: T1, LOC_OS06G22820-cb001
T1 sequence (whole entry): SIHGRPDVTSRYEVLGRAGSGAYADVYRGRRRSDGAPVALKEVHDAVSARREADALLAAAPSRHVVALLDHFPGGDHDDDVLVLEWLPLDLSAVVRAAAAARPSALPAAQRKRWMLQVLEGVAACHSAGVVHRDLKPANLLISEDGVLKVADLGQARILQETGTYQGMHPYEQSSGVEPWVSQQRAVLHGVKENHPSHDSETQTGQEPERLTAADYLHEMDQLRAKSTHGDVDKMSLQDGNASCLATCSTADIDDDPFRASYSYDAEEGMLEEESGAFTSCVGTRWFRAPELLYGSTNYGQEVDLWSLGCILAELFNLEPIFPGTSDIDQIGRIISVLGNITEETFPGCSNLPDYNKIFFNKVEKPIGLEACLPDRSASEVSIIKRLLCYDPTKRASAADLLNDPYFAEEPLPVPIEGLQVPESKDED
Summary of the method: as §1

LOC_OS07G06570-cb004 = system: LOC_OS07G06570-cb004
Summary of the method: as §1

LOC_OS07G07230-cb001 = system: LOC_OS07G07230-cb001
Summary of the method: as §1

Chain of LOC_OS06G16330-cb003 (as listed by the source): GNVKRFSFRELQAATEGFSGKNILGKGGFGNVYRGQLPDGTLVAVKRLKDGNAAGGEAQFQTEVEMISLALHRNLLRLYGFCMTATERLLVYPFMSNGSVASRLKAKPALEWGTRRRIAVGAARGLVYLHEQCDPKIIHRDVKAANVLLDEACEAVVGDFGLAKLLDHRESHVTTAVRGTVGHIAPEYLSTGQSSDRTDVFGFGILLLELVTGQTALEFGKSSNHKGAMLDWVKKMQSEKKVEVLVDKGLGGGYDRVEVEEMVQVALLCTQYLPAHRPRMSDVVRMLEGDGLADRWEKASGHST

Structure (SMILES)	thermal shift delta Tm (LOC_OS04G57630-cb004) [°C]	thermal shift delta Tm (LOC_OS05G07850-cb002) [°C]	thermal shift delta Tm (LOC_OS05G16824-cb004) [°C]	thermal shift delta Tm (LOC_OS05G28520-cb001) [°C]	thermal shift delta Tm (LOC_OS05G30820-cb001) [°C]	thermal shift delta Tm (LOC_OS05G43570-cb004) [°C]	thermal shift delta Tm (LOC_OS06G16330-cb003) [°C]	thermal shift delta Tm (LOC_OS06G22820-cb001) [°C]	thermal shift delta Tm (LOC_OS07G06570-cb004) [°C]	thermal shift delta Tm (LOC_OS07G07230-cb001) [°C]
OCCn1cc(-c2ccc3c(c2)CC/C3=N\O)c(-c2ccncc2)n1	0.24	2.18	0.35	1.1	0.48	0.5	0.46	0.85	0.92	0.21
Cc1cccc(Nc2nc(NC3CCCCC3N)ncc2C(N)=O)c1 (stereo not given)	0.83	7.79	5.17	0.36	2.02	0.63	6.85	0.81	1.04	0.47
Cn1c(Nc2ccc(C(F)(F)F)cc2)nc2cc(Oc3ccnc(-c4ncc(C(F)(F)F)[nH]4)c3)ccc21	1.62	0.57	1.67	0.86	0.81	3.24	1.24	2.74	1.82	-0.2
COc1cc2nccc(Oc3ccc(NC(=O)c4cn(C(C)C)c(=O)n(-c5ccc(F)cc5)c4=O)cc3F)c2cc1OC	0.32	11.1	2.27	0.34	-0.01	0.27	8.48	0.89	1.78	0.22
COc1cc(Nc2ncc(F)c(Nc3ccc4c(n3)N(COP(=O)(O)O)C(=O)C(C)(C)O4)n2)cc(OC)c1OC [R788 (Fostamatinib) Disodium]	0.34	7.08	6.19	0.86	1.5	0.56	6.28	0.9	1.71	0.59
Nc1ccc(C(=O)Nc2cccc(-c3nc(N4CCOCC4)c4oc5ncccc5c4n3)c2)cn1	1.19	1.25	-3.13	0.31	0.83	0.15	0.32	0.39	0.88	-0.01
CS(=O)(=O)N1CCc2c(-c3cnc(N)nc3)nc(N3CCOCC3)nc21	0.4	2.27	0.4	0.43	0.79	0.7	0.69	0.66	0.72	-0.05
Cc1c(NC(=O)OC[C@@H]2COCCN2)cn2ncnc(Nc3ccc4c(cnn4Cc4cccc(F)c4)c3)c12	0.21	0.64	0.54	0.43	0.46	0.75	-0.49	0.8	0.91	0.29
Cc1cn(-c2cc(NC(=O)c3ccc(C)c(Nc4nccc(-c5cccnc5)n4)c3)cc(C(F)(F)F)c2)cn1 [Nilotinib (AMN-107)]	-0.2	-0.28	-8.56	0.53	0.44	0.26	-0.09	0.72	0.96	0.47
COc1cc(Nc2ncc(F)c(Nc3ccc4c(n3)NC(=O)C(C)(C)O4)n2)cc(OC)c1OC [R406 (free base)]	2.15	13	12.6	0.85	1.44	0.79	14.8	0.44	0.75	-0.18
O=C1NC(=O)C(c2cnc3ccccn23)=C1c1cn2c3c(cc(F)cc13)CN(C(=O)N1CCCCC1)CC2	0.36	5.85	3.38	1.1	0.39	0.48	-0.6	1.42	2.11	0.29
Nc1nc(N)c2nc(-c3cccc(O)c3)c(-c3cccc(O)c3)nc2n1	0.04	5.27	-5.41	0.94	0.79	0.92	0.76	0.53	1.54	0.2
N#Cc1c(NC(=O)c2cccc3ccccc23)sc2c1CCCC2 [JNK Inhibitor IX]	0.22	0.04	-1.1	0.77	0.43	0.27	-0.09	0.6	0.83	0.4
COc1ccccc1-c1cc(Nc2cccc(CS(N)(=O)=O)c2)ncn1	0.35	5.65	3.26	0.95	0.39	0.37	4.76	0.66	0.36	-0.22
CN1CCN(c2ccc(-c3ccncc3-c3cc(F)c(O)c(F)c3)cc2)CC1	0.24	3.75	-0.65	0.95	0.41	0.25	1.09	0.54	0.48	0.18
Cc1nc(NC(=O)N2CCC[C@H]2C(N)=O)sc1-c1ccnc(C(C)(C)C(F)(F)F)c1 [Alpelisib (BYL719)]	-0.02	7.19	-1.37	0.17	0.38	0.29	0.44	0.57	1.48	0.13
COc1ncc(-c2ccc3nccc(-c4ccnnc4)c3c2)cc1NS(=O)(=O)c1ccc(F)cc1F	0.93	6.11	2.11	0.26	0.47	0.73	2.61	0.6	0.86	-0.21
CNS(=O)(=O)C[C@H]1CC[C@H](N(C)c2[nH]cnc3nccc2-3)CC1 [Oclacitinib]	0.5	7.33	-0.02	0.31	0.53	0.33	3.72	0.36	1.6	0.51
CNC(=O)c1cc(Oc2ccc3nc(N[C@@H]4CCCC[C@H]4O)sc3c2)ccn1	0.41	0.33	2.01	0.77	0.47	0.57	0.27	0.57	0.18	0
c1nc2c(NC3CCCCC3)nc(Nc3ccc(N4CCOCC4)cc3)nc2[nH]1 [Reversine]	3.78	12	11.7	0.53	4.07	1.11	8.57	0.3	1.48	1.02
